# From PubChem
# ELG1 repair inh – qHTS screen for small molecules that inhibit ELG1-dependent DNA repair in human embryonic kidney (HEK293T) cells expressing luciferase-tagged ELG1; Potency, µM (doses to about 46.1 µM), hits mostly inhibitors; actives 2.3% (n = 330,000); HEK293T ELG1-luciferase reporter, luminescence, 16 h; DNA damage induced by 5-fluorouridine; AID 504467, 2011; also: nearly all actives have a fitted effect of over 55% in size
#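 Overnight (16 hr) co-exposure of 2,000 cells/well to 5-fluorouridine and compound at 37 °C preceded detection. Luciferase was quantified via ONE-Glo luminescence; loss of signal denotes inhibition.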
# SMN2 splice up – qHTS Assay for Enhancers of SMN2 Splice Variant Expression | HEK293 SMN2-luciferase splicing reporter, luminescence, 30-36 h | Potency, µM (top dose mostly 46.1 µM), hits mostly activators | actives 2.8% (n = 210,000) | AID 1458, 2008; also: nearly all actives have a fitted effect of over 55% in size
#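 qHTS luciferase splicing reporter: luminescence rises when SMN2 exon 7 is included in transfected HEK293 cells. Compound exposure lasted 30-36 h at 37C, with 4.5 mM final sodium butyrate as control, followed by a ONE-Glo read.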
# ELG1 genotoxic – qHTS screen for small molecules that induce genotoxicity in human embryonic kidney (HEK293T) cells expressing luciferase-tagged ELG1 | Potency, µM (top dose mostly 46 µM), usual class: activators | AID 504466, 2011 | HEK293T ELG1-luciferase reporter, luminescence, 16 h | actives 1.3% (n = 330,000); also: nearly all actives have a fitted effect of over 60% in size
#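 HEK293T cells expressing luciferase-tagged ELG1 were treated with compound or DMSO for 16 hr at 37°C. Luciferase activity was then read after 30 min with ONE-Glo at room temperature; rising signal flags genetic stress.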
# NPC1 promoter act – qHTS Assay for NPC1 Promoter Activators. Huh7 NPC1 promoter luciferase reporter, 24 h. Potency, µM (highest dose often 9.22 µM), usual class: activators. actives 2.4% (n = 320,000); also: nearly all actives have a fitted effect of over 60% in size
#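 Luminescence read-out of NPC1 promoter-driven luciferase in stably transfected Huh7 cells; compounds delivered in DMSO and left 24 h at 37C, 5% CO2, qHTS titration format.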
# FLuc counter – qHTS profiling assay for firefly luciferase inhibitor/activator using purifed enzyme and Km concentrations of substrates (counterscreen for miR-21 project); Potency, µM (highest dose often 57.5 µM), usual class: inhibitors; actives 6.9% (n = 360,000); purified FLuc, Km substrates, luminescence inhibition; Luciferin 4-monooxygenase (Photinus pyralis), P08659; also: nearly all actives have a fitted effect of over 55% in size
# Target sequence (P08659 whole entry, looked up): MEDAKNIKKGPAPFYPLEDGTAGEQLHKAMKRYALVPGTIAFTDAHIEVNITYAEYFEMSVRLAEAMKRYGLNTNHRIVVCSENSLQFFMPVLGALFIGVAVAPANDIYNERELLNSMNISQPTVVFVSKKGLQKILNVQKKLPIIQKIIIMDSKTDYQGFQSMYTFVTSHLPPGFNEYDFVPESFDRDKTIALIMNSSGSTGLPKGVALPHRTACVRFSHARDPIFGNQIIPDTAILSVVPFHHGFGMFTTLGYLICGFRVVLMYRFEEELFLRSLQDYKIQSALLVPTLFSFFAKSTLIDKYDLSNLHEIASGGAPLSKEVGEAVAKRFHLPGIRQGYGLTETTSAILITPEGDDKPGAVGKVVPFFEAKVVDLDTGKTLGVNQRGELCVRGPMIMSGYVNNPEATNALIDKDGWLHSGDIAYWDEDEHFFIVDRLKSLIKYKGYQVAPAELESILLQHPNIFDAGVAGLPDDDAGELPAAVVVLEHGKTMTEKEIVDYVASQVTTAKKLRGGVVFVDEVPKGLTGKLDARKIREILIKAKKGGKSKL
#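 Purified P. pyralis luciferase (10nM final) with 10uM D-luciferin and 10uM ATP (Km levels) in 50mM Tris acetate pH 7.5, 10mM Mg acetate, 0.01% Tween-20, 0.05% BSA; qHTS 6-point titration, ~60 µM downward; luminescence read.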
# Rab9 prom act – qHTS Assay for Rab9 Promoter Activators. Huh7 Rab9 promoter-luciferase reporter, luminescence, 24 h. Potency, µM (series often up to 9.22 µM), actives largely listed as activators. actives 2.8% (n = 320,000). AID 485297, 2010; also: nearly all actives have a fitted effect of over 60% in size
#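 Measured in stably transfected Huh7 cells bearing a Rab9 promoter–luciferase construct: 24 h compound treatment at 37 °C, followed by luminescence detection.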
# Numbers stand for hits; i = inactive; ? = inconclusive; nt = not tested or not shown; ! = repeats disagree; [ ] = another dose, or the depositor's remark. Only some compounds are listed: those with a hit (about 9.2% of all), similar ones and a draw of the others. Calls follow the shape of the dose curve; as a rule, active = well fitted curve in the direction sought with a large enough effect; inconclusive = small, poorly fitted or top-dose-only effect, or another doubt; inactive = no such curve, though single readings can be large; an effect the other way counts as inactive or inconclusive.
SMILES,ELG1 repair inh,SMN2 splice up,ELG1 genotoxic,NPC1 promoter act,FLuc counter,Rab9 prom act
O=C(O)Cc1sc(Nc2ccc(C(=O)O)cc2)nc1-c1ccccc1,nt,i,nt,nt,?,nt
COc1ccc(-n2c(C)c([N+](=O)[O-])c3ccc(O)c(CN4CCCCC4)c32)cc1,10.3µM,i,i,i,i,i
CC(C)c1cc(C(=O)N2CCCC(Nc3ccc(F)cc3)C2)n[nH]1 (configuration not stated),?,nt,i,i,i,i
Cc1ccc(C(=O)N2CCN(C)CC2)cc1S(=O)(=O)N1CCCCCC1,i,nt,i,i,i,i
Cc1ccc(S(=O)(=O)Nc2ccc3c(c2)nc(C)n3C)cc1,?,nt,i,i,i,i
COc1cccc2sc(N(C)c3ccccc3)nc12,?,8.9µM,1.6µM,1.3µM,0.85µM,0.5µM
CN(C)c1ccc(-c2cc(NCc3ccccc3)ncn2)cc1,nt,0.79µM,nt,nt,nt,nt
O=C(Nc1ccc(Cl)c(Cl)c1)Nc1ccccc1C(=O)O,?,4.47µM,2.31µM,0.355µM,0.536µM,0.316µM
CN1CCN(c2ccc(NC(=O)c3ccc(-c4ccc(Cl)cc4)o3)cc2)CC1,?,nt,i,i,24µM,i
Cc1cc(C(=O)Cn2nnc3ccccc3c2=O)c(C)n1Cc1cccs1,?,i,2.59µM,0.355µM,0.601µM,0.447µM
CCC(CC)C(=O)Nc1cccc(-c2ccc3nncn3n2)c1,i,nt,i,i,i,i
CCOc1ccccc1C1N=C(c2ccc(OC)cc2)CC(c2ccccc2O)N1 (configuration not stated),?,nt,?,?,19µM,?
CCOC(=O)CNC(=O)O[C@@H]1Cc2cc(OC)ccc2O[C@H]1c1cccc(OC)c1,nt,i,nt,nt,nt,nt
CSc1ccccc1OCc1cc(C(=O)NCCC2CCCCO2)no1 (configuration not stated),?,nt,i,?,?,i
COc1ccc2c(c1)C1=NN(/C(C)=C/C(C)=O)C(c3cccc(F)c3)C1CC2 (configuration not stated),i,i,i,i,?,i
O=C(Nc1nc2ccccc2[nH]1)c1cccs1,?,3.55µM,?,1.26µM,4.78µM,1.26µM
Cn1cc([N+](=O)[O-])c(C(=O)NC2CCCCCCC2)n1,i,nt,i,i,i,i
CCCc1cc(=O)n2[nH]c(C)c(-c3ccc(OC)cc3)c2n1,i,nt,i,i,i,i
COc1cccc(N/C=C/C(=O)c2ccc(OC)c(OC)c2)c1,?,nt,?,3.5µM,1.3µM,?
CCOc1ccccc1N=C1SC(CC(=O)Nc2ccc(OC)cc2OC)C(=O)N1CCC1=CCCCC1 (configuration not stated),7.31µM,i,i,i,i,i
Cc1ccc(C2=NN(C(=S)Nc3ccccc3)C(c3ccco3)C2)cc1 (configuration not stated),?,13µM,?,2.8µM,7.6µM,3.2µM
O=C(COC(=O)c1nc(Cl)c(Cl)c(Cl)c1Cl)NCc1ccccc1,?,nt,i,i,i,i
Cc1cc(C)c(N=Cc2c(O)c3ccccc3oc2=O)c(C)c1,?,nt,?,i,3.79µM,i
COc1ccc(N=Nc2ccc(O)c3ncccc23)cc1,i,nt,4.6µM,i,i,i
CCCC(=O)Nc1ccc(NC(=O)c2ccccn2)cn1,?,nt,?,2.2µM,13µM,2.8µM
SMILES,ELG1 repair inh,SMN2 splice up,ELG1 genotoxic,NPC1 promoter act,FLuc counter,Rab9 prom act
Fc1ccc(NCc2ccccc2-c2nnc(-c3ccccc3Cl)o2)cc1,nt,i,nt,nt,6.01µM,nt
Cc1c(NC(=O)c2ccc(Cl)cc2)cc(C(C)C)c(O)c1S(=O)(=O)c1ccccc1,nt,16µM,nt,nt,?,nt
O=C(N/N=C/c1ccc(-c2ccc(S(=O)(=O)Nc3ncccn3)cc2)o1)c1cc2ccccc2cc1O,i,?,i,i,21.3µM,i
COc1cccc(NC(=O)Nc2cccc(-c3cn4cccnc4n3)c2)c1,nt,i,nt,nt,6.75µM,nt
CCc1ccc(S(=O)(=O)c2cn(Cc3ccccc3)c3cc(F)c(F)cc3c2=O)cc1,nt,i,nt,nt,i,nt
CN(C)c1ccnc(Nc2ccc(O)cc2)c1C#N,i,i,i,i,i,i
Cc1nc(-c2ccc(O)c(O)c2)cs1,?,i,i,i,i,i
CC(C)Sc1n[nH]c(=O)n1-c1ccccc1,i,nt,i,i,i,i
COc1cc(/C=N/NC(=O)COc2cccc(F)c2)ccc1OS(=O)(=O)c1ccc(C)cc1,18µM,i,i,i,i,i
N#Cc1nc(-c2ccc(F)cc2)oc1NCc1ccco1,?,nt,i,i,?,i
COc1ccc([C@]23Cc4ccccc4C(O2)C2=C(O3)C(=O)c3ccccc3C2=O)cc1,nt,nt,nt,i[1.84 µM],?,i[1.84 µM]
CCc1cc(C(=O)O)c(NC(=O)c2cc(OC)c(OC)c(OC)c2)s1,?,i,?,i,8.49µM,i
COc1ccc(NC(=O)n2ncc3c(C)cccc32)cc1,?,nt,?,0.089µM,3µM,0.1µM
Cc1ccc(S(=O)(=O)N2CCOCC2)cc1NC(=O)COc1cccc(Oc2ccccc2)c1,?,nt,i,i,i,i
Cn1c(-c2ccc3c(c2)OCO3)cc(=O)c2ccccc21,i,i,i,i,i,i
Cc1cccc(N2CCN(C(=O)c3ccoc3C)CC2)c1C,i,i,i,i,i,i
COc1ccc(-c2cc(C(=O)NNC(=O)c3csc(N4CCOCC4)n3)c3ccccc3n2)cc1,?,nt,i,i,12µM,i
Cc1ccc(C(=O)Oc2ccc(N3C(=O)CCC3=O)c(C)c2)cc1,i,i,i,i,2.69µM,i
O=C(NCc1cccnc1)/C(=C\c1ccc(-c2cccc(Cl)c2)o1)S(=O)(=O)c1ccccc1,16µM,i,i,i,i,i
C=CCNC(=O)CCc1nnc(C2(c3ccc(Cl)cc3)CCC2)o1,?,8.9µM,?,i,17µM,3.2µM
Cn1cccc1/C=N/NC(=O)c1cc(-c2cccs2)nc2ccccc12,?,i,i,i,13µM,i
O=C(NC(=S)NC1CCS(=O)(=O)C1)c1ccccc1 (configuration not stated),i,nt,i,i,i,i
Cc1ccc(-n2nc(C)c3c(C)c(CCC(=O)NCc4ccc(Cl)cc4)c(C)nc32)cc1,nt,i,nt,nt,i,nt
Cc1ccccc1OCC(=O)NNC(=O)C1CCN(c2ncnc3sc(C)c(C)c23)CC1,21µM,nt,i,i,i,i
Cc1ccc(-n2cccn2)c(CN2CCCC(C(=O)c3sccc3C)C2)c1 (configuration not stated),16µM,nt,i,i,i,i
COc1cccc(C(=O)Nc2nc3ccccc3[nH]2)c1,?,?,0.366µM,0.562µM,0.757µM,0.708µM
CC1CCN(S(=O)(=O)c2ccc(C(=O)Nc3nnc(-c4ccco4)o3)cc2)CC1,?,nt,i,i,i,i
COc1ccc(/C=C/C(=O)NC(=S)Nc2ccc(S(=O)(=O)Nc3cc(OC)ncn3)cc2)cc1,i,i,i,i,15µM,i
O=C(/C=C/c1ccc([N+](=O)[O-])cc1)NCc1ccccn1,i,i,i,i,i,i
Cc1ccc(NC(=O)C(=O)NCC2CCCO2)cc1C (configuration not stated),?,11µM,8.2µM,2.8µM,?,1.3µM
